SNCA viab count: cell viability loss counter-screen; Potency, µM (top dose mostly 57.1 µM), without a hit: at the top dose activity change, negative = cytotoxicity, most hits filed as cytotoxic; HEK-293-SNCA-luc viability, GF-AFC fluorescence, 24 h; actives 0.12% (n = 150,000); AID 1671193;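 note: potency is the fitted concentration of half-maximal effect; 0% = DMSO-treated cells and -100% = medium-only wells without cells; nearly all actives have a fitted effect of over 30% in size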
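HEK-293-SNCA-luc cells (1500/well) plated 24 h, then exposed 24 h to a dilution series; GF-AFC added 30 min at 37C, fluorescence 405/540 nm; normalised to medium-only and DMSO wells, Hill fit.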
KDM5B inhibitor: blocks human KDM5B histone demethylase activity; KDM5B demethylase, FDH-coupled NADH fluorescence (FDH is formaldehyde dehydrogenase); Potency, µM (doses to about 57.7 µM), hits mostly inhibitors; actives 2.6% (n = 220,000); AID 1347165; note: potency is the fitted concentration of half-maximal effect; 0% is about no effect; nearly all actives have a fitted effect of over 70% in size
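Coupled FDH/NAD⁺ fluorescence readout. KDM5BΔAP 200 nM final; compound titration, 10 min RT preincubation; substrate mix 12.5 µM H3K4me3, 25 µM 2-OG, 50 µM Fe(II), 100 µM ascorbate, 0.25 mM NAD⁺, 0.25 U/mL FDH; ΔRFU over 30 min.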
IP6K1 inh: IP6K1 kinase inhibition. Q92551. IP6K1 kinase, ADP-Glo luminescence, 2 h; hits give low values. activity change, % (series mostly up to about 58 µM). actives 0.81% (n = 140,000). AID 1645851; in the data active = activity change below about -25%; note: % is set by controls: 0 for no effect and ±100 for the full control effect
Target sequence (Q92551 whole entry, looked up): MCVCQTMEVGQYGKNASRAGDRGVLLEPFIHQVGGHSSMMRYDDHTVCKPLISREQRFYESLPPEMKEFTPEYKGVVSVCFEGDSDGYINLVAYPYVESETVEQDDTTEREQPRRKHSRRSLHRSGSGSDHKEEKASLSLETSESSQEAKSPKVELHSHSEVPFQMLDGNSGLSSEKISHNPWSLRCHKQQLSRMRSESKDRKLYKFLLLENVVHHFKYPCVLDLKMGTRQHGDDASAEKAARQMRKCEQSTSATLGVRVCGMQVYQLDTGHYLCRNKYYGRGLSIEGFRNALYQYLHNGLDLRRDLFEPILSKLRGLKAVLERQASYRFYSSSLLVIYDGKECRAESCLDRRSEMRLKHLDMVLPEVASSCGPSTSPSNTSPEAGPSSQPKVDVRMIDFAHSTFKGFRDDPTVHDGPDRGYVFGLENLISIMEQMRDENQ
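ADP-Glo luminescence measures ADP made by human IP6K1 during a 2 h RT reaction with ATP/IP6 (mix at 1.3 mM/130 uM); top library doses 57.5 and 19.1 uM final.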
SNCA expr inhib: reduces expression of the alpha-synuclein gene | HEK-293 SNCA-luciferase knock-in, luminescence, 24 h | Potency, µM (titrated, usually from 57.2 µM), for the others: at the highest dose activity change, negative = inhibition, usual class: inhibitors | actives 0.17% (n = 140,000);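 note: potency is the fitted concentration of half-maximal effect; plate controls were DMSO cells for no effect and cell-free wells for full effect; nearly all actives have a fitted effect of over 45% in size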
Starred values were filed as active, the others as inactive; [ ] = remark or other dose. In the library only some 2.9% were active in any assay of this set; here they are far more common. Unless noted, calls come from the whole dose curve; as a rule, active = well fitted curve in the direction sought with a large enough effect; inconclusive = small, poorly fitted or top-dose-only effect, or another doubt; inactive = no such curve, though single readings can be large; an effect the other way counts as inactive or inconclusive.

`Cc1cc2cccc(-c3nc(C4CCOC4)no3)c2o1` (centres undefined) gave SNCA viab count inconclusive, KDM5B inhibitor 22µM*, IP6K1 inh 8 and SNCA expr inhib inconclusive.
For CCOc1ccc(Cc2nc(-c3c(C)nc4ccccn34)cs2)cc1 the results were SNCA viab count 12µM* and IP6K1 inh -1.
For CS(=O)(=O)N1CCC(OC2CCN(C(=O)NCc3ccco3)CC2)CC1 the results were SNCA viab count -5%, KDM5B inhibitor inactive, IP6K1 inh 12 and SNCA expr inhib -1%.
COc1ccc(C(=O)NCCn2ccn3nc(-c4cccc(OC)c4)cc3c2=O)cc1 was read as SNCA viab count -22%, KDM5B inhibitor 22µM*, IP6K1 inh -9 and SNCA expr inhib 1%.
For COc1nccnc1NC1CCN(C(=O)Cc2cccs2)CC1 the results were SNCA viab count 4%, KDM5B inhibitor 32µM*, IP6K1 inh -5 and SNCA expr inhib -25%.
`COCc1nc(-c2ccc(OC3CN(S(=O)(=O)c4ccccc4C)C3)cc2)no1` gave SNCA viab count -21%, KDM5B inhibitor inactive, IP6K1 inh 8 and SNCA expr inhib -37%.
O=C1CC2(CCN(Cc3ccccc3)CC2)Oc2ccccc21 was read as SNCA viab count 6%[87.6 µM], KDM5B inhibitor 35µM*, IP6K1 inh 8 and SNCA expr inhib 30%[87.6 µM].
For Cc1noc(-c2ccc3c(c2)OCO3)c1C(=O)NCCCCc1ccccc1 the results were SNCA viab count 15%, KDM5B inhibitor 28µM*, IP6K1 inh -4 and SNCA expr inhib -4%.
N#Cc1cccc(-c2cn3c(n2)N(C(=O)c2ccsc2)CCC3)c1 was read as SNCA viab count 3%, KDM5B inhibitor 18µM*, IP6K1 inh 10 and SNCA expr inhib 85%.
`COCCNc1ncc(-c2ccc(SC)cc2)c2c1OCC2` gave SNCA viab count -1%[87.6 µM], KDM5B inhibitor 5µM*, IP6K1 inh -20 and SNCA expr inhib 134%[87.6 µM].
Screening C#CCNC(=O)c1cc(-c2ccc(Cl)nc2)nc2c1cnn2C returned SNCA viab count -5%, KDM5B inhibitor 100µM*, IP6K1 inh -7 and SNCA expr inhib 3%.
`Cc1cccc(C)c1-n1c(=O)c2cnc(Nc3ccc(N4CCN(C)CC4)cc3)nc2n2c3ccccc3nc12` gave SNCA viab count inconclusive and IP6K1 inh 18.
For CC(C)c1ccccc1NC(=O)c1ccc2c(c1)CCC2 the results were KDM5B inhibitor inactive.
Screening CC(C)CNC(=O)c1ccc(N2CC3CC(C2)[C@H]2CCCC(=O)N2C3)nc1 (some centres undefined) returned SNCA viab count -3%, KDM5B inhibitor inconclusive, IP6K1 inh 32 and SNCA expr inhib -2%.
Screening COc1ccc2c(c1)CCN=C2C[C@H]1CN(C(=O)C(=O)O)CC[C@H]1CC(=O)O returned SNCA viab count 1%[87.6 µM], KDM5B inhibitor 28µM*, IP6K1 inh -7 and SNCA expr inhib -11%[87.6 µM].
Screening COc1ccc(C(=O)N[C@@H]2CN(c3ncccn3)C[C@H]2CN(C)C)cc1F returned SNCA viab count -11%, KDM5B inhibitor 25µM*, IP6K1 inh 5 and SNCA expr inhib -25%.
O=C(Cn1ccn2nc3c(c2c1=O)CCCCC3)Nc1ccccc1C(F)(F)F was read as SNCA viab count -8%, KDM5B inhibitor inconclusive, IP6K1 inh -1 and SNCA expr inhib 17%.
Screening CCC(=O)N1CCCC1c1nc(CCOCC2CCCC2)no1 (centres undefined) returned SNCA viab count -3%, KDM5B inhibitor inactive, IP6K1 inh 10 and SNCA expr inhib 0%.
For O=[S+]1([O-])NC2(CCN(CC3CCOCC3)CC2)COc2ccccc21 the results were SNCA viab count 0%, KDM5B inhibitor 79µM*, IP6K1 inh -2 and SNCA expr inhib -10%.
COc1ncc(-c2ccc3ncn(C4CC4)c(=O)c3n2)cn1 was read as SNCA viab count -3%[87.6 µM], KDM5B inhibitor 32µM*, IP6K1 inh 3 and SNCA expr inhib 46%[87.6 µM].
CNC(=O)c1cc(C2CC2)nc2onc(C3CCCN3C(=O)N(C)C)c12 (centres undefined) was read as IP6K1 inh 5.
For CC(C)C(NC(=O)C1CCC1)C(=O)N1CCN(c2ccccn2)CC1 (centres undefined) the results were SNCA viab count 1%, KDM5B inhibitor 22µM*, IP6K1 inh 4 and SNCA expr inhib 1%.
Screening COc1ccccc1-c1cc(C(=O)NCc2c(C)cc(C)[nH]c2=O)c2c(c1)N(C)CCO2 returned SNCA viab count inconclusive, KDM5B inhibitor inconclusive, IP6K1 inh -1 and SNCA expr inhib inconclusive.
COc1ccc(N2C(=O)CN(C(=O)c3cc(F)c(F)cc3F)CC2(C)C)cc1 was read as SNCA viab count 7%, KDM5B inhibitor inactive, IP6K1 inh 25 and SNCA expr inhib -1%.
Screening CC(=O)Nc1nc2ccccc2n1Cc1ccccc1Cl returned KDM5B inhibitor inactive.
`COc1ccc(C(=O)Nc2ccc(-c3noc([C@@H]4CCCN4CC4CCCCC4)n3)cn2)cc1` gave SNCA viab count -8%, KDM5B inhibitor 32µM*, IP6K1 inh -3 and SNCA expr inhib -11%.
`COc1cccc(C(=O)NC2CCN(C(=O)c3ccc(-c4ccc(OC)nn4)cc3)C2)c1` (centres undefined) gave IP6K1 inh 3.
`CCc1nc(N2CCOCC2)ncc1C(=O)O` gave SNCA viab count 3%, KDM5B inhibitor 25µM*, IP6K1 inh -21 and SNCA expr inhib -2%.
C=C1C(=O)[C@@]23C(CC[C@@H]1[C@H]2O)[C@@]12CO[C@]3(O)[C@@H](O)[C@@H]1C(C)(C)CC[C@@H]2O (some centres undefined) was read as SNCA viab count 30µM*, IP6K1 inh -1 and SNCA expr inhib 34µM*.
CC(C)c1cc(C(=O)N2CCN(c3ncccc3C#N)CC2)n(C)n1 was read as SNCA viab count -3%, KDM5B inhibitor 32µM*, IP6K1 inh 20 and SNCA expr inhib -3%.
CS(=O)(=O)N1CCN(C(=O)Cn2nc3c(cc2=O)CCCCC3)CC1 was read as SNCA viab count 9%, KDM5B inhibitor inactive, IP6K1 inh -3 and SNCA expr inhib -21%.
Screening COc1ccc(CN2CC(COc3ccccc3)C3(C2)CN(c2ccccc2)C3)cc1O (centres undefined) returned SNCA viab count inconclusive, KDM5B inhibitor 32µM*, IP6K1 inh -5 and SNCA expr inhib inconclusive.
For Cc1occc1-c1nnc(SC(C)C(=O)NCc2ccccc2)o1 (centres undefined) the results were KDM5B inhibitor inactive.
Screening N#C/C(=C/c1ccc(N(c2ccccc2)c2ccccc2)cc1)C(=O)Nc1cccc(C(F)(F)F)c1 returned KDM5B inhibitor inactive.
`CN1Cc2ccc(C(=O)Nc3ccc(OC(F)(F)F)cc3)cc2OCC1=O` gave SNCA viab count -21%[87.6 µM], KDM5B inhibitor inactive, IP6K1 inh -11 and SNCA expr inhib -13%[87.6 µM].

High-throughput results as filed in PubChem.
